According to PubChem BioAssay:
This is one part of the list. The source made the active and inactive calls. Cut-off read from the data, not from the text of the source, unless noted: active = inhibition above about 28%; inactive = the rest.

target: Photoreceptor-specific nuclear receptor (Homo sapiens) (UniProt Q9Y5X4); assay: retest of NR2E3-NCOR disrupting agonists – cell-based, luminescence, CHO-S two-hybrid, confirmation (AID 624378;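 active = average inhibition above a cutoff equal to the mean inhibition of all tested compounds plus one SD, cut at about 70% in these data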;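 note: 0% = DMSO in NR2E3 cells and 100% = DMSO in cells lacking NR2E3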); details: CHO-S mammalian two-hybrid NR2E3-NCOR, luciferase luminescence; at 3.98 µM; hits give high values
Sequence (Q9Y5X4 whole entry, looked up): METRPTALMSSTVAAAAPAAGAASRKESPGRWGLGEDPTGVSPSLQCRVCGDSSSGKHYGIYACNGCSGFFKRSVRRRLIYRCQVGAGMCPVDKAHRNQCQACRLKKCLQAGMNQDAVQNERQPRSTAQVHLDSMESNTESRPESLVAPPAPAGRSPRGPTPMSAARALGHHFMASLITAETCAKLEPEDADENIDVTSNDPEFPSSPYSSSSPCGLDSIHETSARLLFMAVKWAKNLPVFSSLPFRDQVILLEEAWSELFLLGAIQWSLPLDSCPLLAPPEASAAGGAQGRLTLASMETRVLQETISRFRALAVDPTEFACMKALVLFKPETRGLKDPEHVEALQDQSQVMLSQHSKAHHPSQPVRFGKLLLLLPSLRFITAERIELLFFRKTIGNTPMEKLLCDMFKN

SMILES	inhibition
CCn1c(CNC(=O)c2cc(OC)c(OC)c(OC)c2)cc2cc(C)ccc21	85.2% (active)
OC[C@@H]1CN(Cc2ccc(-c3ccccc3)cc2)C[C@H](n2cnc3c(NC4CCCC4)ncnc32)O1	94.9% (active)
COc1cc(CC(=O)Nc2nc(-c3ccc(F)c(F)c3)cs2)cc(OC)c1OC	94.2% (active)
CCN(CC)S(=O)(=O)c1ccc(N(C)Cc2ccc(C(F)(F)F)cc2)nc1	34.6% (inactive)
Cn1c(Cc2cccc3ccccc23)nnc1SCC(=O)N1CCN(c2cccc(Cl)c2)CC1	78.1% (active)

tested on: not listed separately; assay: nonselective effects on VP16 transactivation – cell-based, luminescence, CHO-S, high throughput, counter-screen for NR2E3 agonist project, confirmation (AID 624379;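 active = mean inhibition above a cutoff equal to the average over all tested compounds plus one standard deviation, cut at about 70% in these data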;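 note: luciferase from a UAS reporter driven by GAL4-VP16 transactivation; 0% = DMSO with VP16-transfected cells and 100% = DMSO with cells lacking VP16; higher means less reporter light so more repression of VP16 activity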); details: CHO-S GAL4-VP16 luciferase reporter, at 3.98 µM, hits give high values

SMILES	inhibition
CCn1c(CNC(=O)c2cc(OC)c(OC)c(OC)c2)cc2cc(C)ccc21	71% (active)
OC[C@@H]1CN(Cc2ccc(-c3ccccc3)cc2)C[C@H](n2cnc3c(NC4CCCC4)ncnc32)O1	78.4% (active)
COc1cc(CC(=O)Nc2nc(-c3ccc(F)c(F)c3)cs2)cc(OC)c1OC	86.9% (active)
CCN(CC)S(=O)(=O)c1ccc(N(C)Cc2ccc(C(F)(F)F)cc2)nc1	41.8% (inactive)
Cn1c(Cc2cccc3ccccc23)nnc1SCC(=O)N1CCN(c2cccc(Cl)c2)CC1	30.7% (inactive)

tested on: not listed separately; assay: StAR promoter reporter inhibitors, counter-screen for LRH-1 inverse agonist project, cell-based, luminescence, high throughput (AID 651611); details: StAR promoter luciferase reporter counterscreen, at 3.6 µM, hits give high values

SMILES	inhibition
CN(C)c1ccc(CNc2ncnc3sccc23)cc1	2.38% (inactive)
COc1ccc(S(=O)(=O)Nc2cc3c4c(oc3c3ccccc23)CCCC4=O)cc1	24.3% (inactive)
CC(/C=C(\NC(=O)c1ccccc1)C(=O)N=Nc1c(O)[nH]c2ccc(C)cc12)=C\c1ccccc1	34.2% (active)
O=c1[nH]c2cc3ccccc3cc2nc1-c1nnnn1C1CCCC1	33.8% (active)
O=C(NNc1c(F)c(F)cc(F)c1F)C1CCN(S(=O)(=O)c2ccccc2F)CC1	-3.09% (inactive)
CC(C)C(=O)Nc1ccc(C(=O)CN2C(=O)NC3(CCOc4ccccc43)C2=O)cc1 (stereo not given)	8.93% (inactive)
Cc1ccccc1OCC(=O)N/N=C/c1ccc([N+](=O)[O-])o1	18.6% (inactive)
O=C(Nc1ccc2c(c1)CCCN2C(=O)c1ccco1)c1cc([N+](=O)[O-])ccc1Cl	51.9% (active)
O=C(Nc1ccc(S(=O)(=O)N2CCCC2)cc1)c1ccc([N+](=O)[O-])o1	26.2% (inactive)
COc1cccc(-c2cnc3c(NC=O)cc(-c4ccc(S(C)(=O)=O)cc4)cn23)c1	30.2% (active)
O=C(c1ccccc1Br)N1CCN(c2ccc([N+](=O)[O-])c(N3CCOCC3)c2)CC1	8.23% (inactive)
C#CCN(C[C@@H]1[C@@H](OC(=O)NCc2ccc(OC)c(OC)c2)[C@@H](OC(=O)NCc2ccc(OC)c(OC)c2)CN(C(=O)OC(C)C)N1C(=O)OC(C)C)S(=O)(=O)c1ccc(C)cc1	1.68% (inactive)
COCCNc1ncnc2c1ncn2[C@H]1CN(CCc2ccccc2)C[C@@H](CO)O1	9.96% (inactive)
CC(=O)N1CCN(c2cc(N3CCCC3)c(F)cc2[N+](=O)[O-])CC1	2.68% (inactive)
NC(=S)NNc1cc(Cl)cc(Cl)c1	12.8% (inactive)
COc1ccc(-c2ccc(C(=O)NCc3ccncc3)c3occc23)c(C)c1	29.2% (active)
CCOC(=O)c1cc(C#N)c(N2CCCCC2)nc1-c1ccccc1	8.89% (inactive)
CCCc1cc(=O)oc2cc(OCC(=O)NCCc3ccc(S(N)(=O)=O)cc3)ccc12	9.29% (inactive)

SMILES	inhibition
CC(=O)Nc1ccc(NC(=O)CSc2nnc(COc3ccccc3C)n2CC2CCCO2)cc1 (stereo not given)	16.5% (inactive)
CCCCSc1nc(SCC(=O)NCc2ccco2)c2c3c(sc2n1)COC(C)(CC)C3 (stereo not given)	4.87% (inactive)
COC(=O)c1ccc(NC(=O)CSc2nnc(C)n2CC2CCCO2)cc1 (stereo not given)	3.1% (inactive)
O=C(COC(=O)CCN1C(=O)C2CC=CCC2C1=O)NCCc1ccc(F)cc1 (stereo not given)	7.75% (inactive)
COc1ccc(C(=O)Nc2cnccn2)cc1[N+](=O)[O-]	-2.94% (inactive)
COc1ccc(CCNC(=O)CN2C(=O)C3(OCCCO3)c3ccccc32)cc1OC	11.2% (inactive)
CCn1c2ccccc2c2cc(C3C(C#N)=C(N)Oc4n[nH]c(COC)c43)ccc21 (stereo not given)	44.9% (active)
CCN(CC)c1nc(C)c(C(C)=O)cc1C#N	1.34% (inactive)
CC1(C)CC(=O)C=C(c2ccc3c(c2)OCO3)C1	-7.31% (inactive)
CCOc1ccc(CCNC(=O)COC(=O)c2nc(Cl)ccc2Cl)cc1OCC	-2.83% (inactive)
O=C(NCc1ccco1)c1nn(-c2ccccc2)c(=O)c2ccccc12	19.6% (inactive)
COc1ccccc1-c1cc(NC=O)c2ncc(-c3ccc(S(C)(=O)=O)cc3)n2c1	31.8% (active)
COc1ccccc1NC(=O)c1ccc(NC(=O)COC(=O)C(C)C)cc1	12.5% (inactive)
O=C(OCC(=O)N1CCN(c2ccccc2)CC1)c1ccc2ccccc2n1	9.44% (inactive)
CC(=O)Nc1cccc(C(=O)OCC(=O)N2CCN(C(=O)COC(=O)c3cccc(NC(C)=O)c3)CC2)c1	21.9% (inactive)
Cc1ccsc1CNc1ncnc2ccc(-c3c(C)noc3C)cc12	54.5% (active)
CCOc1ccc(OCCN2C(=O)NC(Cc3c[nH]c4ccccc34)C2=O)cc1 (stereo not given)	13.2% (inactive)
